The source of these data is PubChem BioAssay AID686979 (National Center for Advancing Translational Sciences (NCATS), 2013).

Each structure is given as a SMILES string. About 50,000 (12%) of roughly 420,000 compounds were called active. Not shown: some 26% with an inconclusive outcome. The list comes from a sample in which actives are over-represented; it also holds similar structures and randomly drawn compounds. A number with no mark means an inactive call. The call rests on the fitted dose curve; in most records, active means well fitted inhibition curve with a large enough effect; inconclusive means small, poorly fitted or top-dose-only effect; inactive means flat fitted curve, though single readings scatter.
On the % scale 0 is the no-effect control and ±100 the full control effect; potency means the concentration at half of the fitted maximal effect.

The nature of the assay: qHTS for Inhibitors of human tyrosyl-DNA phosphodiesterase 1 (TDP1): qHTS in cells in presence of CPT. Further: nearly all actives have a fitted effect of over 55% in size. As to conditions: chicken DT40 Tdp1-/-;hTDP1 cells + 20 nM CPT, ATP luminescence, 48 h; series mostly up to 46.2 µM; activity change, negative = growth inhibition: at the top concentration. In short, it runs like this:
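Chicken DT40 Tdp1-/- cells stably complemented with human TDP1 were seeded at 400 cells/well in medium containing 20 nM camptothecin, exposed to pin-transferred compounds, and grown at 37 °C for at least 48 hr. Viability was read as ATP luminescence.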
(Quantitative high-throughput screening tests each substance at several concentrations.)
On to `CO/N=C/c1cn(-c2ccc(Cl)cc2)nn1`, for which the “activity change, negative = growth inhibition” value is -1.57%. Same read-out and setting: next, `COc1cc(/C=C/C(=O)OCC(=O)Nc2cccc(Oc3ccccc3)c2)ccc1O`: -24.9%. With `CCOC(=O)C1CCN(C(=O)CC2C(=O)N(Cc3ccccc3)C(C)c3nc4ccccc4n32)CC1` (stereo unspecified), the “activity change, negative = growth inhibition” value is -26.1%.

Consider `COc1ccccc1C(=O)N[C@@H]1c2ccccc2C2(CCN(C(=O)c3csnn3)CC2)[C@H]1OC`, for which the activity change, negative = growth inhibition is -8.07% [at 9.04 µM]. With `COc1ccc(NC(=O)[C@H](NC(=O)[C@@H]2Cc3ccccc3CN2)c2ccccc2)cc1`, the Potency result is “inactive”. Consider `Cc1ccn2c(=O)c(NC(=O)c3cccc4ccccc34)c(C)nc2c1`, for which the “activity change, negative = growth inhibition” value was -23.8%. For `CCOC(=O)C(=Cc1ccccc1)C(=O)c1ccccc1`, the Potency was 18.4 µM (active). As for `O=C(NNS(=O)(=O)Cc1ccccc1)c1ccc([N+](=O)[O-])cc1`, the “activity change, negative = growth inhibition” value is -13%.

In the case of `C/C(=N\NC(=O)c1ccccc1C)c1ccc(N2CCOCC2)cc1`, the “activity change, negative = growth inhibition” value is -5.61%. Take `O=C(CN1C(=O)NC2(CCCC2)C1=O)Nc1ccc(F)c(F)c1F`: the “activity change, negative = growth inhibition” value was 1.12%.

`CCCN(CC1CC1)C(=O)COC(=O)c1ccc(C)cc1O`: the “activity change, negative = growth inhibition” value was 6.29%. In the case of `Cn1nccc1NS(=O)(=O)c1ccc(F)cc1`, the “activity change, negative = growth inhibition” value was 3.58%. Same read-out and setting: the same measure for `COc1ccc(C(=O)NCc2nnc(SCC(=O)Nc3cccc(OC)c3)o2)cc1`: 16.7%; for `O=c1c2ccccc2nc2n1C(CSc1ccc(Cl)cc1)CN2` (stereo unspecified): -1.74%.

Turning to `Cc1ccc(C2SCC(=O)N2c2ccccc2)cc1` (stereo unspecified), the “activity change, negative = growth inhibition” value is 10.6%. As to `O=C(NCCc1ccccc1)C(=O)NCC1OCCN1S(=O)(=O)c1cccs1` (stereo unspecified), the “activity change, negative = growth inhibition” value was 0.778%. With `CN(C)c1ccc(CNC(=O)CN2C(=O)COc3ccc(S(=O)(=O)N4CCCC4)cc32)cc1`, the “activity change, negative = growth inhibition” value is 0.598%. The same measure, in the same setting: next, `CCOc1ccccc1NC(=O)Cc1cccs1`: -0.43%; `O=C1c2ccccc2NC(c2ccccc2O)N1NS(=O)(=O)c1ccccc1` (stereo unspecified): -5.28%. Regarding `Cn1cc(C(=O)NCc2ccccc2F)cn1`, the “activity change, negative = growth inhibition” value is -0.179%. Take `CC(C)(C)NC(=O)C(=O)NN=C1CCCCCCC1`: the “activity change, negative = growth inhibition” value was 8.31%. Regarding `Cc1nn(Cc2ccccc2)c(C)c1C(=O)NCCN1C(=O)S/C(=C\c2ccc(F)cc2)C1=O`, the Potency is 16.4 µM (active). For the molecule `Cc1ccc(C)c(Nc2nnc(-c3ccc(C)c(S(=O)(=O)N4CCCCC4)c3)c3ccccc23)c1`, the Potency is 4.11 µM (active). Regarding `COc1ccccc1CNS(=O)(=O)c1ccc2c(c1)NC(=O)CS2`, the “activity change, negative = growth inhibition” value was -27.9%. In the case of `CCC(C)N1C(=O)S/C(=C/c2ccc(Sc3nc4ccccc4[nH]3)o2)C1=O` (stereo unspecified), the Potency was 14.6 µM (active).

`COCc1cc(=O)oc2cc(NS(=O)(=O)c3ccc(C)cc3)ccc12`: the “activity change, negative = growth inhibition” value was -6.27%. `NCCCCC(C(=O)O)N(C(=O)OCc1ccccc1)C(=O)OCc1ccccc1` (stereo unspecified): the “activity change, negative = growth inhibition” value is -4.29%. For `CC(=O)NC(=S)NNC(=O)c1ccc(Br)cc1`, the Potency is 6.51 µM (active). Take `C=CCO/N=C(\C)c1c(O)c(C)c(-c2ccccc2)n(-c2ccccc2)c1=O`: the “activity change, negative = growth inhibition” value is -8.1%. With `COc1cccc(NC(=S)NCc2ccco2)c1`, the “activity change, negative = growth inhibition” value was -15.7%. With `COC(=O)c1ccccc1C(=O)NCc1nc(N2CCCC2)c2cccc(C)c2n1`, the “activity change, negative = growth inhibition” value was 0.789%. Turning to `CN(Cc1cc2cc(F)ccc2[nH]1)Cc1nc(-c2cnccn2)no1`, the “activity change, negative = growth inhibition” value was 9%.

With `O=C(Nc1nnc(-c2ccc(Cl)cc2)o1)c1ccccc1Br`, the Potency is 23.1 µM (active).

On to `COc1ccc(NC(=O)NC(C)c2c(-n3cccc3)sc(C)c2C)cc1OC` (stereo unspecified), for which the Potency was 16.4 µM (active). On to `Cc1cccc(S(=O)(=O)c2cn(Cc3ccccc3)c3cc(N4CCOCC4)c(F)cc3c2=O)c1`, for which the Potency was 6.51 µM (active). With `CCn1c(SCC(=O)NC2CC2)nnc1-c1ccncc1`, the “activity change, negative = growth inhibition” value was 2.34%. Take `CCc1cccc(CC)c1NC(=S)NCc1ccc2[nH]c(C)cc2c1`: the Potency was 23.1 µM (active). Consider `COC(=O)/C(=C\Nc1ccccc1)NC(=O)c1ccc(Cl)cc1Cl`, for which the “activity change, negative = growth inhibition” value was -12.4%. Still for that read-out and setting: the same measure for `O=C(CN1CCOCC1)Nc1cc(Cl)ccc1Cl`: 0.338%.

`Cc1ccc(C(=O)Oc2ccc(C(=S)N3CCOCC3)cc2)cc1`: the “activity change, negative = growth inhibition” value was -14.9%. With `Cc1ccc(C(=O)CSc2ccccc2C(=O)O)cc1`, the “activity change, negative = growth inhibition” value was -2.04%. Still for that read-out and setting: next, `CC1CCN(C(=S)c2cccc(O)c2)CC1`: -12%; `CCCCN(C(=O)C1=NN(c2cc(C)ccc2C)C(=O)CC1)c1c(N)n(CCC)c(=O)[nH]c1=O`: -5.86%; `O=C1NC(=O)C(CCc2ccccc2)(c2ccccc2)N1` (stereo unspecified): -13.1%.

As to `COc1ccc(OCC(O)CN(C)C(=O)C(C)Oc2ccccc2)cc1` (stereo unspecified), the “activity change, negative = growth inhibition” value is -25.8%. Still for that read-out and setting: the same measure for `Cc1nc(-c2ccc(F)cc2)c(CC(=O)Nc2cccc(S(=O)(=O)N3CCOCC3)c2)s1`: -26.3%. With `CC(C)CCN1C(=O)c2ccc(C(=O)Nc3cccc(S(N)(=O)=O)c3)cc2C1=O`, the “activity change, negative = growth inhibition” value is -22%. `CN1OC[C@@H]2CN(C(=O)c3cccc4ccccc34)[C@H](c3ccc(N4CCCCC4)cc3)C[C@@H]21`: the “activity change, negative = growth inhibition” value was -8.28%.

With `CC/C(C)=N/Nc1nc2sc3c(c2c(=O)[nH]1)CC(C)(C)OC3`, the “activity change, negative = growth inhibition” value was 1.97%. As to `COCCCn1c(C(=O)NC2CCCCC2)cc2c(=O)n3cccc(C)c3nc21`, the Potency was 18.4 µM (active).

As for `Cc1ccc(C(=O)Nc2cccc3ncccc23)cc1[N+](=O)[O-]`, the “activity change, negative = growth inhibition” value was -22.8%.
